The full ranking holds about 1,800 sequences; the median of “median log2 fold change of GCK-ALFA target abundance (FLAG IP / Myc IP barcode read proportion)” is about 0.14, and the lowest 2% start at about -0.84. Shown is part of a subset that was picked to be rich in the lowest values.
T1: TRAF2, Q12933
T1 chain: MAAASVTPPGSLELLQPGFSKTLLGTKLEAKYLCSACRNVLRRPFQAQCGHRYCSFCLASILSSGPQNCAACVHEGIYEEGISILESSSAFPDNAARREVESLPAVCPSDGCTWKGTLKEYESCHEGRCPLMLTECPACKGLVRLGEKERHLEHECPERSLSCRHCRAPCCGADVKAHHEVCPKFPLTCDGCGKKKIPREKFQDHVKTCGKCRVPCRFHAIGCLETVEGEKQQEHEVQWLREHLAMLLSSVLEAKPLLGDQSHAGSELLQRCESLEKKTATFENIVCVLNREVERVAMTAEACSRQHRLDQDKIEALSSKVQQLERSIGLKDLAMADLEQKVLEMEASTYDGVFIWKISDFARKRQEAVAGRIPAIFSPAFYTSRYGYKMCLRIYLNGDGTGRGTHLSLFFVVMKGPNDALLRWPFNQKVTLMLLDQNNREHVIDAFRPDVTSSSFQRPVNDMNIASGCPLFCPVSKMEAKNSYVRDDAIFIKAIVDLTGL

B1: traf2_out_20_3_2202 (protein)
chain: EELEKKLEEELEKAEELLKKAKELADPETAKKLDELIKRLKESRELSYEDRLVELSEIRREVLLLAQQAKAEGNEELAKVLEEAAEAINRAKNLVYKIIE
B2: traf2_out_13_95_1184 (protein)
chain: SEETKKKINEIADDMLEKVEKILTELAEKVKDDPEVKKAVEEIKKTAVTKGIHTAIGELKELAKKYPEYKELINEAIEKIEEIRREAGKKVAEILKEEEE
B3: traf2_out_20_3_2107 (protein)
chain: KELEEELEKELEEAIKLLEEAAKLADEETAKRLEELRKRVEASRELPYTDRLVALSEVRREVLALAQEAEAAGKEELAKVLEEAADELNKAMNLLMKIIE
B4: traf2_out_15_48_1346 (protein)
chain: DIEKEQKIASEIADDSDKLKDKVAKELEELQKKANPEEAAILDELIAAIRSGASLRTVRGLLLQAQPKFSPETAAKLKALAEEIDELIRENSKRYNEVLK
B5: traf2_out_18_117_1795 (protein)
chain: SEREEIIEELEELAERLGKAASELGKAVLDNWEKLTPEEKSEAMDVLADLSAVRRRAQELIHKIKTENIPVEEARKELEELKKEAEAALAAAEAKIARIK
B6: traf2_out_9_108_2595 (protein)
chain: MTEEEKEEETYEKILKLAKDFLERYDVSEELRADMEAAIEQAEKLRKEGEKRTANILIAISTARVAYEIGEEAVKDFLAELKKIDERSYNAAKRMVKLLK
B7: traf2_out_13_95_1087 (protein)
chain: SAETNAKINEIADKMMEKIEAILDKLSEEVADDPELKAEVEAAKELAITRGVNEAIHKLRELSKAHPEYKEKLDKAIDEIEKVKREASKEISKLLKEEKE
B8: traf2_out_6_3_2532 (protein)
chain: SHMSLLKDAKTVLENMGITTIEELKALVKAEVNAIKKLISRKDVDEADLAGARSVVALSRAMVEVAKETLPDFTEEDYEELNKLLEETEKLIKEREEKLK
B9: traf2_out_17_178_1748 (protein)
chain: NEEELKKIINEKNNEIADIAEKLAEEILKLAKEDPSISPETLALIEEARRNGSHNTAVALFLEASKNEETKKKVEELHKKASEEMNKLAKEREEAIEKYK
B10: traf2_out_11_104_639 (protein)
chain: LTREQAREFNDFAMAKEDEARAVAAELAAALEAAGETAAAARVRAALAHPGAGISTFRNLLEDLLPTLSPAAAAQARAAIARLAALQREVSAKLNELEAK
B11: traf2_out_6_156_2377 (protein)
chain: TKEEILKKAKEKIEKEIKKLAEASEEKKIKYISEIAGAVYKALQALREAGASVEEIKKAVEELKKVAEEEAKKAGLPEDTINLLLSSINAVGEVALREAE
B12: traf2_out_17_178_1665 (protein)
chain: TKEEERKKISELTDKLIDLAEAAADRALALAEREGDLSPEELAALREARRRGSATDVRALMRRWIPRLRSAAELGALLEEFEAEYRKLSKEIAEAYEKYE
B13: traf2_out_11_155_731 (protein)
chain: EKKEKARREIVDFAIEQGDELEAFVEALIKEVEKEDPELAKELRAVFEEHRKYSARSAALAAIDVLRKHGYEERAEELEKKIEEANKKASEFIKKIEEEL
B14: traf2_out_20_38_2042 (protein)
chain: EEEEKEEEQIELDVEIANEALDEVEERFAKWRAEGLSLEEIAERVKEEIRKAFKEAGLEEKLPEYLEQIDLVRDSPDAERLLERILARALALVRRKKREK
B15: traf2_out_20_38_2028 (protein)
chain: SEEEEEKKRLEELIKVANEAYDKAEKKIAKLKAEGKTIEEIAEEAKEEVERILSEVGLEEEREELIEDIDRVLDSPDAERLIARILARAVALAYQKELQK
B16: traf2_out_20_38_2026 (protein)
chain: SMEEEEEKKLEELIKVAQEAYDEAEKKIEELKKEGKSIEEIAEIAKEEIERILSEEGLEEEKEELIEEVDLVLDSPDAERLIARILARAVALAHQKRLEK
B17: traf2_out_5_189_2315 (protein)
chain: SAREEEQKALNEKAKEIGKEVTKLINEMKKEGKSWEEIAEKMLEKMKTLPVDDAALYSGIFYSIMLGEAIANNDEKLKEIAEKFREKAKELIKEKEKKEA
B18: traf2_out_17_162_1608 (protein)
chain: MELEEKLKKLKELLEELEKKLKRLEEKLKNIEKLSKEELSDLLVEASEARRKALEALEEIKKLKEKLDKEEYEKLSKRFEEIAEKFQRIANKFYKELEKK
B19: traf2_out_3_89_2292 (protein)
chain: SEERERKIRLARERAERYARGFEKSARRVAKEMLKEGYSLETLRGVLEAARTALVEVFREELRELGLSEEDIRELVEELERRLREIVEKVLEEAEKKRKE

Biological target: T1, TRAF2, Q12933
Experiment: median log2 fold change of GCK-ALFA target abundance (FLAG IP / Myc IP barcode read proportion) (log2 ratio); each designed protein is fused to an ALFA-tag nanobody in HEK293 cells to bring the named protein to FLAG-tagged glucokinase (GCK); Myc marks an untargeted standard; higher = target protein stabilised (more abundant)
Settings: target protein: 3xFLAG-MCP-GCK-ALFA reporter; HEK293 landing pad (RPLP)
In short: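 An ALFA-nanobody-fused binder library was recombined into HEK293 landing-pad cells and induced with 2 μg mL^−1 doxycycline. Cells were transfected with a plasmid expressing a FLAG-tagged target and a Myc-tagged standard. After 48 h, lysates underwent anti-FLAG and anti-Myc immunoprecipitation, and circular RNA barcodes were reverse transcribed, amplified and sequenced. Target abundance is the per-binder median log2 ratio of FLAG to Myc barcode read proportions. Barcodes needed ≥10^−7 proportion in both replicates, binders ≥3 barcodes per replicate, and a 10^−6 pseudocount was added; the two replicates were pooled.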

Row | Binder | median log2 fold change
1 | B1 | -0.0195
2 | B2 | -0.726
3 | B3 | 0.327
4 | B4 | 0.203
5 | B5 | 0.171
6 | B6 | -0.632
7 | B7 | 0.249
8 | B8 | -1.3
9 | B9 | 0.486
10 | B10 | 0.214
11 | B11 | 0.122
12 | B12 | 0.057
13 | B13 | 0.0471
14 | B14 | -0.0369
15 | B15 | -0.966
16 | B16 | -0.0149
17 | B17 | 0.387
18 | B18 | -0.073
19 | B19 | -1.24
